Screening results from PubChem BioAssay.
This is a sample that favours compounds with a hit; in the whole collection about 4.6% have one here.
NLRP3 yeast inh – NALP3 inflammasome inhibitors in reconstituted yeast, primary screen, luminescence, uHTS. Yeast reconstituted NLRP3/ASC/caspase-1, beta-gal luminescence, 24 h. inhibition, % at 10 µM. 330,000 compounds, 0.39% hits;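 active = inhibition of 50% or more; inactive = inhibition below 50%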;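 note: plate controls were induced DMSO wells for no effect and uninduced yeast grown without galactose for full effect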
TIM10 inh – growth inhibitors of isogenic TIM10 control yeast, primary screen, counter-screen for tim10-1 yeast inhibitor project, luminescence, uHTS. S. cerevisiae TIM10 strain growth, BacTiter-Glo luminescence, 24 h. inhibition, % at 10 µM. 330,000 compounds, 1.4% hits;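 active = inhibition of 40% or more at the single tested concentration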;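 note: wild-type TIM10 isogenic control strain grown at permissive 25 °C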
tim10-1 inh – growth inhibitors of tim10-1 mutant yeast, primary screen, luminescence, uHTS. inhibition, % at 20 µM. 330,000 compounds, 2.2% hits. S. cerevisiae tim10-1 ts strain growth, BacTiter-Glo, 24 h;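 active = inhibition of at least 40%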;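 note: mutant grown at 25 °C; 0% = DMSO wells with yeast and 100% = wells holding no yeast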
tim23-1 inh – growth inhibitors of tim23-1 mutant yeast, primary screen, luminescence, uHTS. S. cerevisiae tim23-1 growth, BacTiter-Glo luminescence, 24 h. inhibition, % at 20 µM. 330,000 compounds, 1.3% hits;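 active = growth inhibition of the mutant yeast at or above 50%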;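 note: temperature-sensitive mutant grown at 25 °C; plate controls were DMSO-treated mutant yeast for no effect and medium wells lacking yeast for full effect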
SKKanGAS inh – S. pyogenes SKKanGAS growth inhibitors in kanamycin, primary screen, streptokinase expression inhibitor project, SKKanGAS strain, BacTiter-Glo luminescence; 6 h; inhibition, % at 7.5 µM; 300,000 compounds, 1.3% hits; AID 1662, 2009;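 active = mean replicate score, as percent of positive control median, at least 50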;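 note: strain carries kanamycin resistance gene driven by streptokinase promoter and grows in 40 µg/ml kanamycin; loss of luminescence reflects streptokinase promoter inhibition or plain growth inhibition; 0% = median of DMSO wells and 100% = positive control at its reference dose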
PfHsp90 yeast 2 – growth inhibition of PfHsp90-expressing yeast, primary screen, antimalarial PfHsp90 inhibitor project, S. cerevisiae, BacTiter-Glo luminescence, single point, set 2 | BacTiter-Glo ATP, 48 h; yeast lacking PDR1 and PDR3 efflux regulators | inhibition, % at 9.4 µM | 310,000 compounds, 0.32% hits | AID 504621, 2011;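 active = every replicate shows inhibition above about 80%, whatever the replicate mean, limit read from the data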;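 note: 0% = DMSO neutral controls and 100% = 20 µM radicicol positive controls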
tim10-1 conf – growth inhibitors of tim10-1 mutant yeast, confirmation, single concentration, luminescence, S. cerevisiae | shares compounds with tim10-1 inh | S. cerevisiae tim10-1 ts strain growth, BacTiter-Glo, 24 h | inhibition, % at 20 µM | 7,400 compounds, 56% hits | AID 463213, 2010;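 active = inhibition of yeast growth at or above a set limit in either of two repeat tests at 20 µM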;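 note: tim10-1 mutant grown at permissive 25 °C to find synthetic lethal compounds; 0% = DMSO yeast wells and 100% = medium wells without yeast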
* marks the source's active call; other numbers are inactive results; ? = inconclusive; · = no result given.

SMILES	NLRP3 yeast inh	TIM10 inh	tim10-1 inh	tim23-1 inh	SKKanGAS inh	PfHsp90 yeast 2	tim10-1 conf
COc1ccc(/C=C/C(=O)c2ccccc2)cc1Cn1nnc2ccccc21	6	39	59*	46	-7	-40	45*
O=C(Cn1c(S(=O)(=O)Cc2ccccc2)nc2ccccc21)N1CCCCC1	13	4	21	5	-1	-5	·
CCOc1nc2cnccc2n(CC(=O)Nc2cccc(C)c2)c1=O	7	-4	19	5	0	-19	·
O=c1[nH]c2cc(Cl)ccc2c(O)c1-c1cccc(Oc2ccccc2)c1	17	-26	-73	3	-4	0	·
CCCCc1ccc(NC(=S)NCC2CCCO2)cc1 (stereo not drawn)	24	34	45*	26	-2	-23	34*
CCCC[C@H]1COCCS(=O)(=O)N1Cc1ccc(Br)cc1	29	12	3	39	13	8	·
CN(CC(=O)Nc1ccc(S(=O)(=O)N2CCOCC2)cc1)Cc1ccc(F)cc1	18	16	25	19	·	8	·
Cc1nc(NS(=O)(=O)c2cccs2)c2c3c(sc2n1)CCC3	8	26	44*	43	5	·	29*
CC1(C)CC(=O)c2sc(NC(=O)CCS(=O)(=O)c3ccccc3)nc2C1	9	31	46*	48	-2	11	37*
CN1CCN(C(c2ccccc2)c2ccccc2)CC1	-44	11	5	-4	·	16	·
CCNC(=O)C1CCCN1C(=O)C(CCCN=C(N)N)NC(=O)C(CC(C)C)NC(=O)C(Cc1cn(Cc2ccccc2)cn1)NC(=O)C(Cc1ccc(O)cc1)NC(=O)C(CO)NC(=O)C(Cc1c[nH]c2ccccc12)NC(=O)C(Cc1cnc[nH]1)NC(=O)C1CCC(=O)N1 (stereo not drawn)	32	11	32	-4	-2	·	·
Cc1ccccc1C(=O)NC1CCN(CC(=O)N2CCCCC2C)CC1 (stereo not drawn)	15	0	-18	4	-1	-12	·
CCc1nc(N2CCCCC2C(=O)O)c2oc3ccccc3c2n1 (stereo not drawn)	-6	4	6	3	-6	-16	·
CCCCCc1nc2sc3c(c2c(=O)n1NC(=O)c1ccc([N+](=O)[O-])cc1)CC(C)(C)OC3	18	20	24	30	-1	0	·
CC1CN(C(=S)Nc2ccc(SC(F)F)cc2)CC(C)O1 (stereo not drawn)	-13	17	-1	23	14	11	·
COc1ccc(Oc2c(-c3ccc(O)cc3O)n[nH]c2C)cc1	10	6	20	3	-9	9	·
CCCN(CCC)c1ncnc2nc[nH]c12	9	3	45*	25	-1	1	13
CCC(C(=O)NC1C(=O)N2C(C(=O)O)=C(CSc3nnc(C)s3)CSC12)c1ccccc1 (stereo not drawn)	13	-4	-3	-4	·	19	·
CCOC(=O)c1cnc(-n2nc(C)cc2C)nc1NC	21	-33	14	20	?	·	·
Clc1ccc2c(c1)c1ccccc1n2CN1CCOCC1	27	23	54*	40	-7	7	25
CN(C)c1nc(OCCNC(=O)Nc2ccccc2)nc(N2CCCCC2)n1	1	16	40*	21	-1	-4	18
COc1ccccc1NC(=O)COC(=O)c1ccccc1C(=O)N1CCN(c2ccccc2)CC1	19	17	21	20	8	·	·
Cn1c(=O)[nH]c(=O)c2c1nc(N1CCCCCC1)n2CCCSc1nnnn1-c1ccccc1	-2	15	41*	17	1	·	24
COc1ccc(C2CC(c3ccccc3)=NN2c2ccc(S(N)(=O)=O)cc2)cc1 (stereo not drawn)	14	33	20	25	?	-50	·
C=C(C)C1CC=C(C)/C(=N/NC(=S)Nc2ccccc2)C1 (stereo not drawn)	28	18	41*	27	0	-19	26
SMILES	NLRP3 yeast inh	TIM10 inh	tim10-1 inh	tim23-1 inh	SKKanGAS inh	PfHsp90 yeast 2	tim10-1 conf
CN1C(=O)C2(c3ccccc31)N(C)CC(c1ccccn1)C21SC(=S)N(Cc2ccco2)C1=O (stereo not drawn)	3	33	47*	41	1	45	30
Oc1ccccc1-c1nc2cnccn2c1Nc1ccc2c(c1)OCCO2	-1	29	32	44	-4	15	·
Cc1ccc(-c2cc(NC(=O)c3ccccc3[N+](=O)[O-])n[nH]2)cc1	18	10	4	7	0	4	·
COc1cc(/C=N/N2C(=O)c3ccccc3NC2(C)c2cccc([N+](=O)[O-])c2)cc(Br)c1O (stereo not drawn)	13	31	44*	30	11	4	21
COc1ccc(C(CC(=O)NC(C)c2ccc(-c3ccccc3)cc2)NC(C)=O)cc1 (stereo not drawn)	8	15	7	9	5	-107	·
O=C(c1ccc(COc2ccccc2Br)cc1)N1CCCCCC1	18	28	41*	39	8	-32	27
O=C1CSC(=Nc2ccccc2Cl)N1	18	4	13	17	-5	·	·
COc1ccc(-c2cc(C3CCN(C(=O)OC(C)(C)C)CC3)[nH]n2)cc1	5	34	44*	39	4	·	39*
CN1C[C@@H]2[C@@H]3C(=O)N(Cc4ccccc4)C(=O)[C@@H]3[C@](C)(C1=O)N2C(=O)c1ccc(F)cc1	·	·	·	·	·	2	·
Cc1ccc(NC(=O)CN(C)C(=O)CNC(=O)c2sc3ccccc3c2Cl)cc1	31	11	1	24	30	·	·
Cc1ncc([N+](=O)[O-])n1CC(=O)N/N=C/c1ccc(F)cc1	7	-1	-12	7	-19	13	·
COC(=O)c1cc(S(=O)(=O)N2CCN(c3cccc(C)c3C)CC2)c[nH]1	-9	31	51*	26	-5	26	30*
OC(COC(c1ccccc1)c1ccccc1)CN1CCc2ccccc2C1 (stereo not drawn)	9	13	15	6	-4	1	·
CC(C)(C)NC(=O)c1ccc(Sc2ccccc2)c([N+](=O)[O-])c1	25	16	42*	27	4	54	20
O=C(O)C1C2CCC(O2)C1C(=O)NCc1ccc(Cl)cc1 (stereo not drawn)	20	-1	-16	2	-2	0	·
O=C1c2ccccc2C(=O)C1c1ccccn1	13	-19	-25	-4	-11	26	·
CC(C)c1ccc(NC(=O)Nc2cc3sccc3n2C)cc1	25	18	42*	28	0	-6	11
Cc1cc(O)c(C(=O)/C=C/c2ccc(C(C)C)cc2)c(=O)o1	21	31	43*	43	19	-2	33*
O=C(/C=C/c1ccc(Cl)cc1Cl)N1CCN(c2ccc([N+](=O)[O-])c(N3CCOCC3)c2)CC1	6	13	42*	13	40	-35	16
CN(C)CCCN(C(=O)c1cc2cc([N+](=O)[O-])ccc2s1)c1nc2cc3c(cc2s1)OCCO3	17	30	79*	9	10	22	27*
